Results reported in PubChem BioAssay AID686978 (National Center for Advancing Translational Sciences (NCATS), 2013).
“And” between values parts separate entries of the source, which are not always exact repeats. Identical values can stand only once. About 64,000 (15%) of roughly 420,000 compounds were called active. Roughly 27% stayed inconclusive and do not appear here. The call rests on the fitted dose curve; in most records, active means well fitted inhibition curve with a large enough effect; inconclusive means small, poorly fitted or top-dose-only effect; inactive means flat fitted curve, though single readings scatter. Only a selection was taken, and actives are over-represented in it overall.

assay: qHTS for Inhibitors of human tyrosyl-DNA phosphodiesterase 1 (TDP1): qHTS in cells in absence of CPT; details: DT40 Tdp1-/- hTDP1 cells, no CPT, ATP luminescence, 48 h; series mostly up to 46.2 µM; activity change, negative = growth inhibition: at the top concentration; further: nearly all actives have a fitted effect of over 55% in size
Summary of the method: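 Stably hTDP1-transfected Tdp1-null chicken DT40 cells were treated with library compounds minus camptothecin and grown for at least 48 hr at 37 °C, after which cellular ATP was quantified by luminescence.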
On the % scale 0 is the no-effect control and ±100 the full control effect; potency means the concentration at half of the fitted maximal effect.

Row | Structure (SMILES) | Potency | activity change, negative = growth inhibition
1 | CC(C)N(CC#CCC1(O)c2ccccc2-c2ccccc21)C(C)C | – | -24.2% (inactive)
2 | O=C(O)c1cc[c]([Sb](=[O])([OH])[OH])cc1[N+](=O)[O-] | – | 1.08% (inactive)
3 | CC1CCCN1CCC(C(N)=O)(c1ccccc1)c1ccccc1 (configuration not stated) | – | -4.44% (inactive)
4 | CCN(Cc1ccccc1)S(=O)(=O)c1ccc2c(c1)CCCN2C(C)=O | 18.4 µM (active) | –
5 | CCOC(=O)C1CN(C)CCC1=O (configuration not stated) | – | -26% (inactive)
6 | C[C@]12CC[C@H](O)CC1=C([N+](=O)[O-])CC1C2CC[C@@]2(C)C1CC[C@@H]2O (some centres not stated) | – | -26.1% (inactive)
7 | O=C(N/N=C/c1c(O)n(Cc2ccccc2)c(=O)[nH]c1=O)c1ccccc1 | inactive | –
8 | O=C1NCN(c2ccccc2)C12CCN(C(c1cccs1)c1nnnn1C1CCCCC1)CC2 (configuration not stated) | 16.4 µM (active) | –
9 | C=CCN(CC=C)C(=O)Nc1ccc(OCC)cc1 | – | -15.1% (inactive)
10 | CC(=O)Nc1cc(-c2cccc(CO)c2)cn2c(-c3cccc(C(F)(F)F)c3)cnc12 | 18.4 µM (active) | –
11 | Cn1c(O)c(C=NCCCC(=O)O)c(=O)n(C)c1=O | – | 1.24% (inactive)
12 | CCOC(=O)C1(c2ccccc2)CCN(CC(O)c2ccc(NC(C)=O)cc2)CC1 (configuration not stated) | – | -18.1% (inactive)
13 | COC(=O)C1=C(c2c(C)noc2C)C[C@@H]2CC[C@H]1N2C(=O)NCc1ccc2c(c1)OCO2 | – | -20.5% (inactive)
14 | C#C[C@]1(OC(=O)CCCCCC)CC[C@H]2[C@@H]3CCC4=CC(=O)CC[C@@H]4[C@H]3CC[C@@]21C | – | -21.7% (inactive)
15 | O=c1[nH]c(=O)n(CCc2ccc(F)cc2)c(O)c1/C=N/N1CCCCC1 | – | -14.5% (inactive)
16 | Cc1cccc(-n2c(O)c(C=NC34CN5CN(CN(C5)C3)C4)c(=O)[nH]c2=O)c1 | – | 6.16% (inactive)
17 | Cc1ccc2c(c1)C1CN(C)CCC1N2C(=O)Cn1nnc(-c2ccccc2F)n1 (configuration not stated) | inactive | –
18 | CCCCn1c(=O)c(C(=O)Nc2ccccc2Cl)c(O)c2ccccc21 | 25.9 µM (active) | –
19 | O=c1oc2ccccc2c(O)c1C(c1ccccc1O)c1c(O)c2ccccc2oc1=O | – | -17.6% [at 9.04 µM] (inactive)
20 | COc1c(O)ccc2c1-c1c3c(cc4c1C(C2)N(C)CC4)OCO3 (configuration not stated) | – | -13% (inactive)
21 | CC(=O)OC1C2CCC3C1(CC(O)[C@@]1(O)[C@@H](CC(O)C1(C)C)[C@]3(C)O)C[C@@]2(C)O (some centres not stated) | – | 0.989% (inactive)

Row | Structure (SMILES) | Potency | activity change, negative = growth inhibition
22 | COc1ccc(C)cc1N(CC(=O)N1CCC(C)CC1)S(=O)(=O)c1ccc(C)cc1 | 13 µM (active) | –
23 | O=C1NC(=O)C(Cc2ccccc2)C(=O)N1 | – | 5.35% (inactive)
24 | O=C1NC(=O)N(Cc2ccco2)C(=O)/C1=C\c1cccn1CCOc1ccccc1 | – | -1.44% (inactive)
25 | CCC(C)(O)C(=O)OC1C(=O)OC2CC3C(C)=CC(=O)C(O)C3(C)C3C4(O)OCC23C1C(C)C4O (configuration not stated) | 0.13 µM (active) | –
26 | CCC1(CC(C)c2ccccc2)C(=O)NC(=O)NC1=O (configuration not stated) | – | -14.9% (inactive)
27 | CC1CNCCN1c1ccc(Cl)cc1 (configuration not stated) | inactive | –
28 | Cn1c(O)c(C=NCCN2CCNCC2)c(=O)n(C)c1=O | – | -2.35% (inactive)
29 | CC[N+](CC)(CC)CCCCCCCCCC[N+](CC)(CC)CC | – | -1.16% (inactive)
30 | c1cncc(CNC2=NCCC2)c1 | – | -15% (inactive)
31 | CN(C)CC1CCCCC1=O (configuration not stated) | 13 µM (active) | –
32 | Cc1cccc(Cn2cccc(C(=O)Nc3ccc4c(c3)OCCO4)c2=O)c1 | 20.6 µM (active) | –
33 | N#CC(C#N)=Cc1cc(O)c(O)c([N+](=O)[O-])c1 | – | -19.8% (inactive)
34 | COC12CC[C@@]3(C[C@@H]1C(C)(O)C(C)(C)C)[C@H]1Cc4ccc(O)c5c4[C@@]3(CCN1CC1CC1)[C@H]2O5 (some centres not stated) | 24.1 µM (active) | –
35 | C/C=C/CC1(CC)C(=O)NC(=S)NC1=O | – | -15.3% (inactive)
36 | Cc1ccc(C2CN(C)CC2C(=O)c2ccc(F)cc2)cc1 (configuration not stated) | – | -12.1% (inactive)
37 | CC(C)(Cc1c[nH]c2ccc(Cl)cc12)NCCOc1ccccc1OCC1CC1 | 26.6 µM (active) and 5.17 µM (active) | –
38 | O=[N+]([O-])c1ccc(Cl)c(Cl)c1 | – | -16.7% (inactive)
39 | CC(=O)Nc1ccccc1C(=O)OCC(=O)c1cccc2ccccc12 | – | -16.9% (inactive)
40 | O=c1[nH]c(=O)n(-c2ccc(F)cc2)c(O)c1C=NCCN1CCCCC1 | – | 4.02% (inactive)
41 | CCOCCCNC(=O)c1c(NC(=O)c2nc(SC)ncc2Cl)sc2c1CCCC2 | 11.6 µM (active) | –
42 | CCOP(=O)(OCC)C(NC(=O)NC)C(N)=O (configuration not stated) | – | 20.8% (inactive)

Row | Structure (SMILES) | Potency | activity change, negative = growth inhibition
43 | CCOP(=O)(OCC)C(Cc1ccccc1)N=C(c1ccccc1)c1ccccc1 (configuration not stated) | 14.6 µM (active) | –
44 | COc1cc(OC)cc(C2(C#N)CCN(C)CC2)c1 | – | 6.77% (inactive)
45 | CCCCC(=O)N/N=C/c1c(O)n(-c2ccccc2)c(=O)[nH]c1=O | – | -10.2% (inactive)
46 | CN1CCN(Cc2ccccc2C(F)(F)F)CC1 | inactive | –
47 | CSc1nc2ccc(C)cc2c(=O)n1-c1cccnc1 | – | -9.55% (inactive)
48 | COc1cc(Cl)ccc1Nc1ncc(C(=O)N2CCN(c3ccccc3OC)CC2)c2ccccc12 | 5.8 µM (active) | –
49 | Cc1nc2ccccn2c1P(=S)(N1CCCCC1)N1CCCCC1 | 18.4 µM (active) | –
50 | Cc1ccc(-c2nc3ccccc3c(=O)n2-c2ccc(Br)cn2)cc1 | – | -24.3% (inactive)
51 | COC1=CC=C2[C@H]3Cc4ccc(OC)c5c4[C@@]2(CCN3C)C1O5 (some centres not stated) | – | -16.4% (inactive)
52 | CN1C2CC3CC1C(O3)C2O (configuration not stated) | – | 1.96% (inactive)
53 | COC1CC(OC2CC[C@@]3(C=O)C4CC[C@]5(C)C(C6=CC(=O)OC6)CC[C@@]5(O)C4CC[C@]3(O)C2)OC(C)C1O (some centres not stated) | 0.92 µM (active) | –
54 | O=c1[nH]c(=S)[nH]c(O)c1/C=C1\C=Nc2ccccc21 | 9.2 µM (active) | –
55 | Cc1ccc(C(C)C)c(OCC(=O)N2CCN(CC(=O)N3CCOCC3)CC2)c1 | – | -17.4% (inactive)
56 | O=C(CCC(=O)N1C[C@H]2C[C@@H](C1)c1cccc(=O)n1C2)NCc1ccccc1C(F)(F)F | – | -0.958% (inactive)
57 | COC1=C[C@]23CCCN2CCc2cc4c(cc2[C@@H]3[C@@H]1O)OCO4 | – | -13.2% [at 9.04 µM] (inactive)
58 | CN1[C@@H]2CC[C@H]1CC(OC(=O)c1cc(Cl)cc(Cl)c1)C2 (some centres not stated) | 13.3 µM (active) and 11.9 µM (active) | –
59 | COc1ccc(Cn2c(O)c(/C=C3/C=CC=N3)c(=O)[nH]c2=O)cc1 | 16.4 µM (active) | –
60 | CCN(N=Nc1nonc1OC)c1nonc1OC | – | -6.66% (inactive)
61 | O=C(N/N=C/c1c(O)n(C2CC2)c(=S)[nH]c1=O)c1ccccc1 | – | 2.47% (inactive)
62 | O=C(O)C1CSC(c2cccnc2)N1 (configuration not stated) | – | -11.6% (inactive)
